Laboratory results published in PubChem BioAssay AID504332 (National Center for Advancing Translational Sciences (NCATS), 2011).
In all, about 350,000 compounds went through this assay and about 31,000 (8.9%) were called active. A call without a number means that no potency is given here. Inconclusive results (about 15%) are left out. The sample holds actives, similar compounds and a random draw of the others, so the mix is not that of the screen. Values without a mark were called inactive. Calls come from the whole dose curve; as a rule, active = well fitted inhibition curve with a large enough effect; inconclusive = small, poorly fitted or top-dose-only effect; inactive = no such curve, though single readings can be large or run the other way.

Each compound was assayed against Histone-lysine N-methyltransferase EHMT2 (Homo sapiens) (UniProt Q96KQ7) (assay: qHTS Assay for Inhibitors of Histone Lysine Methyltransferase G9a). Settings: G9a H3K9 monomethylation, AlphaScreen, 2 h; series mostly up to 59 µM.
Histone-lysine N-methyltransferase EHMT2 (Homo sapiens), sequence (Q96KQ7 913-1193 limits assumed): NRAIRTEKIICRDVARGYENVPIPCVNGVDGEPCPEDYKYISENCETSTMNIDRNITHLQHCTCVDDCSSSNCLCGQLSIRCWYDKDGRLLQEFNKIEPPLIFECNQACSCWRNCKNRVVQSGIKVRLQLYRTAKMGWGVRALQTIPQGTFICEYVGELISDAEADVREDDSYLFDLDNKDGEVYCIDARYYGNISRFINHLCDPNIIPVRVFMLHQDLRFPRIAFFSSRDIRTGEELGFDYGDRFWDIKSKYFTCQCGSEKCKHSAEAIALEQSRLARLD
Outline: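 Using a bead-based AlphaScreen, monomethylated H3K9 product from 2 h room-temperature reactions (G9a 20 nM, peptide 500 nM, SAM 20 uM) was detected with 0.5 ug/mL rabbit anti-H3K9me1 antibody.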
Note: nearly all actives have a fitted effect of over 75% in size.
Potency is the fitted concentration of half-maximal effect.

SMILES	Potency	activity, negative = inhibition
Cc1ccc(NC(=O)COC(=O)CCc2nc3ccccc3n2-c2ccccc2)c(C)c1	inactive	–
CCCCn1c(N)c(N(CC(C)C)C(=O)c2ccc(Br)o2)c(=O)[nH]c1=O	inactive	–
O=C(CSc1nnc(-c2cccnc2)n1Cc1ccco1)c1ccc(Cl)cc1	inactive	–
O=C(COc1ccccc1)Nc1ccc(C(=O)N2CCCC2)cc1	inactive	–
COc1ccccc1NC(=O)C1=C(C)NC(=O)NC1c1ccc(C)s1 (stereo unspecified)	inactive	–
CCOc1ccccc1/C=N/Nc1nc2ccccc2o1	inactive	–
CC(C)CCN1NC2(CCC(C)CC2)NC1=S (stereo unspecified)	11.2 µM (active)	–
FC(F)Oc1ccc(NC(=S)NCc2ccco2)cc1Cl	50.1 µM (active)	–
COc1ccc([C@H]2CC(=O)C=C(c3ccc(C)cc3)C2)cc1	–	-2.52% [at 0.501 µM]
CC(=O)NC(CC(=O)O)c1ccc(F)cc1 (stereo unspecified)	inactive	–
COc1cc(/C=N/NC(=O)c2ccc(N3CCCC3=O)cc2)ccc1O	–	65.8% [at 102 µM]
CCN1C(=O)c2cccc3c(S(=O)(=O)Nc4ccccc4O)ccc1c23	44.7 µM (active)	–
O=C1Cc2cc(S(=O)(=O)Nc3ccc(OC(F)(F)F)cc3)cc3c2N1CCC3	inactive	–
O=C(CCSCc1cccc(F)c1)NCc1ccccc1	inactive	–
COc1ccc(Cl)cc1NC(=O)CSc1nc(=O)[nH]c2c1CCCC2	inactive	–
CCCCn1c(N)c(N(CCOC)C(=O)CSCC(=O)Nc2cccc(C)c2)c(=O)[nH]c1=O	inactive	–
O=C(CCC(=O)c1cccs1)NC1CCCCCC1	inactive	–
Nc1cc(N)nc(SCC(=O)Nc2cccc(S(=O)(=O)N3CCCCC3)c2)n1	inactive	–
COc1ccccc1C(=O)NCCC(=O)NC1=NCCS1	–	43% [at 12.7 µM]
CCC(c1nnnn1C1CCCC1)N1CCN(C(=O)c2ccco2)CC1 (stereo unspecified)	17.8 µM (active)	–
COc1cc(CCC(=O)N2CCN(c3ccccc3Cl)CC2)cc(OC)c1OC	inactive	–

SMILES	Potency	activity, negative = inhibition
C=CCn1c(SCC(=O)NCC2CCCO2)nc2sc(C)c(C)c2c1=O (stereo unspecified)	inactive	–
COc1cccc(NC(=O)COC(=O)/C=C/c2ccco2)c1	–	13.7% [at 2.33 µM]
CCc1ccccc1OCCSc1nc(-c2cccs2)nc2cc(=O)[nH]n12	inactive	–
O=C(Nc1ccc(C2CC2(Cl)Cl)cc1)c1cccc([N+](=O)[O-])c1 (stereo unspecified)	inactive	–
Cc1cccc(NC(=O)c2nnn(CC(=O)Nc3ccc(C(C)C)cc3)c2N)c1C	inactive	–
Cc1ccc2nc(/C(C#N)=C/c3ccc(-c4ccc(C(=O)OC(C)C)cc4)o3)[nH]c2c1	inactive	–
Cc1ccc(S(=O)(=O)N2CCN(CC(=O)N/N=C/c3ccc(Br)s3)CC2)cc1	–	1.4% [at 102 µM]
CCOC(=O)c1c(-n2cnnn2)sc(C)c1C	8.91 µM (active)	–
CCOc1ccccc1-n1c(SCC(=O)NCc2ccco2)nnc1-c1ccncc1	inactive	–
Cc1cc(C)n(-c2ccc(Cl)c(C(=O)O)n2)n1	inactive	–
COc1ccc(NC(=O)CN(C)C(=O)/C=C/c2cn(Cc3ccccc3)nc2-c2cccnc2)cc1	7.94 µM (active)	–
O=C(NC1CCN(Cc2ccccc2)CC1)c1ccc(Cn2c(=O)c3ccccc3n(Cc3cccc(F)c3)c2=O)cc1	inactive	–
C/C(=N\NC(=O)c1cccnc1)c1ccc(-c2ccccc2)cc1	inactive	–
CN(C)S(=O)(=O)N1CCC(Oc2cccc(C(=O)NCCCC3CCCC3)c2)CC1	inactive	–
CC(=O)N/C(=C\c1ccccc1)C(=O)OC(C)C(=O)N(C)c1ccccc1 (stereo unspecified)	inactive	–
COc1ccccc1Nc1c2c(nc3ccc(NC(=O)/C=C/c4cc(OC)c(OC)c(OC)c4)cc13)CCCC2	14.1 µM (active)	–
CCOC(=O)C1CCCN(C(=O)c2ccc3c(c2)sc2nc(-c4ccc(CC)cc4)cn23)C1 (stereo unspecified)	inactive	–
Cc1ccc(OC(=O)c2cncc(Br)c2)c(C)c1	inactive	–
Cc1nc(-c2ccccc2)sc1-c1nnc(C2CC2)o1	inactive	–
O=C(CSc1nnc(-c2cccnc2)n1Cc1ccco1)c1ccc(Cl)c(Cl)c1	50.1 µM (active)	–
C=CCNC(=S)N/N=C/c1ccc(OCc2ccccc2)cc1	–	12.6% [at 102 µM]

SMILES	Potency	activity, negative = inhibition
CN(C(=O)c1ccccn1)c1nnc(-c2ccccn2)s1	70.8 µM (active)	–
COc1ccc(-n2c(SC)nc3sc4c(c3c2=O)CCN(C(C)=O)C4)cc1	inactive	–
CCN(CC)c1ccc(/C=N/NC(=O)CNC(=O)c2cccnc2)cc1	–	-26.8% [at 102 µM]
Cc1cc(C)cc(OCC(=O)Nc2c(C(=O)c3ccccc3)oc3ccccc23)c1	inactive	–
Cc1c(C=O)c2ccccc2n1CCOc1ccccc1	inactive	–
Cc1ccc(-c2nc(CS(=O)(=O)CC(=O)NCc3ccccc3Cl)c(C)o2)cc1	inactive	–
COC(=O)[C@H](C)[C@H]1C[C@]1(C)[C@H](NC(=O)OCc1ccccc1)c1ccccc1	inactive	–
Clc1cccc(-n2ncc3c(NCCc4ccccc4)ncnc32)c1	inactive	–
COc1ccc(NC(=S)Nc2ccc(S(N)(=O)=O)cc2)c(C)c1	inactive	–
COc1ccc(CNC(=O)CC2Oc3ccc(C)cc3NC2=O)cc1 (stereo unspecified)	inactive	–
COC(=O)c1nn(-c2cccc(Cl)c2)ccc1=O	inactive	–
COC(=O)c1cc2occc2n1Cc1nc(-c2ccc(C)cc2)oc1C	inactive	–
Cc1ccc(O)c(NC(=O)c2cc(-c3ccco3)on2)c1	inactive	–
Cc1cccc(C)c1N1CCN(S(=O)(=O)N2CCCCC2)CC1	inactive	–
CCOC(=O)c1ccc(NC(=O)CSc2nc3c([nH]c4ccccc43)c(=O)n2C)cc1	inactive	–
CN1/C(=C\C=C2\N=C(c3ccc(F)cc3)OC2=O)C(C)(C)c2ccccc21	4.47 µM (active)	–
COc1ccc(Cn2ccn(Cc3cccc(OC)c3)c(=O)c2=O)cc1	inactive	–
CCc1ccc(NC(=O)c2nn(-c3ccc(C)cc3)c(=O)n(C)c2=O)cc1	inactive	–
Cc1noc(C)c1C(=O)NCC1COc2ccccc2O1 (stereo unspecified)	–	-3.43% [at 2.33 µM]
